Screens: PubChem, National Center for Advancing Translational Sciences (NCATS)
An excerpt weighted towards active compounds, which were near 7.2% of everything screened.
Lassa entry inh – blocks Lassa virus binding to or entry into cells. AID 540256. Lassa virus pseudotype entry inhibition, cell reporter. 1.2% of 300,000 active. Potency, µM (highest dose often 37.9 µM), for the others: top-dose activity change, negative = inhibition, actives largely listed as inhibitors; calls by dose curve; tested in HEK293 cells; also: nearly all actives have a fitted effect of over 50% in size
RE007 growth inh – less growth of the S. pombe RE007 Vpr strain; S. pombe RE007 Vpr strain, BacTiter-Glo ATP luminescence, 24 h; Potency, µM (highest dose often 92.2 µM), without a hit: at the highest dose activity change, negative = less growth, hits mostly inhibitors; 0.21% of 360,000 active; AID 651644; active = well fitted falling curve with a large enough effect; inconclusive = small, poorly fitted or top-dose-only effect; inactive = no such curve, though single readings can be large or run the other way; also: nearly all actives have a fitted effect of over 50% in size
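Fission yeast strain RE007, carrying one chromosomally integrated HIV-1 vpr copy, was seeded at OD 0.01 in PMG+AL medium with 23 nL pinned compound. After 24 h at 30 °C and 99% humidity, viability was read by BacTiter-Glo luminescence.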
Sm TGR inh – S. mansoni TGR enzyme inhibition | Q962Y6 | purified TGR, DTNB reduction, TNB absorbance 405 nm | Potency, µM (series often up to 114 µM), inactives show top-dose activity change, negative = inhibition, actives largely listed as inhibitors | 3% of 360,000 active | AID 485364; also: nearly all actives have a fitted effect of over 60% in size
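Kinetic colorimetric format: TGR-catalysed, NADPH-driven DTNB reduction monitored via TNB absorbance. Enzyme dispensed at 20 nM; compound exposure 15 min at room temperature before reaction start.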
FMDV inh – antivirals against foot and mouth disease virus | FMDV antiviral cell-based qHTS | 1.2% of 410,000 active | Potency, µM (titrated, usually from 57.9 µM), inactives show top-dose activity change, negative = inhibition, most hits filed as inhibitors; calls by dose curve; tested in HEK293T cells; also: read-out not given here; nearly all actives have a fitted effect of over 45% in size
MARV entry inh – Marburg virus entry inhibition; Marburg virus pseudotyped entry inhibition, cell reporter; Potency, µM (series often up to 37.8 µM), inactives show top-dose activity change, negative = inhibition, usual class: inhibitors; 1.8% of 300,000 active; calls by dose curve; tested in HEK293 cells
HCV inh – inhibitors of hepatitis C virus infection. Huh7.5.1 HCVcc-Cre infection, luciferase reporter, 44 h. Potency, µM (doses to about 41.8 µM), for inactives: at the highest dose activity change, negative = inhibition, actives largely listed as inhibitors. 3.4% of 340,000 active. AID 651820
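A cell-based infection assay in which seeded cells (1,000 per well) receive test compound after 4 h, are inoculated with HCVcc-Cre at approximately 0.5 moi, and are incubated 44 h before luminescence detection.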
* = called active by the depositor; ? = inconclusive; / = no result shown; [ ] = remark or other dose. Unless noted, calls follow the shape of the dose curve; as a rule, active = well fitted curve in the direction sought with a large enough effect; inconclusive = small, poorly fitted or top-dose-only effect, or another doubt; inactive = no such curve, though single readings can be large; an effect the other way counts as inactive or inconclusive. % is scaled to controls: 0 for no effect and ±100 for the full control effect; potency is read from the fitted curve at half-maximal effect.

SMILES	Lassa entry inh	RE007 growth inh	Sm TGR inh	FMDV inh	MARV entry inh	HCV inh
COc1cc(CNC(=O)c2cccc(COc3ccc(Cl)cc3)c2)cc(OC)c1	?	3%	-5%	-81%	?	7.9µM*
CN(C)c1ccc(CNC(=O)C2CCN(c3nc4ccccc4[nH]3)CC2)cc1	1%[46.1 µM]	/	51%	6%	/	/
CCOc1cc(C(=O)Nc2ccc3nc(N4CCN(C)CC4)cc(C)c3c2)cc(OCC)c1OCC	-20%[46.1 µM]	/	15%	-29%	5.6µM*	/
COc1ccc(NC(=O)CSc2nc3nc(C)c(Cc4ccccc4)c(C)n3n2)cc1OC	-5%[46.1 µM]	/	-1%	-23%	/	/
COc1ccc(CCNC(=O)c2nn(C)c3c2CS(=O)(=O)c2ccccc2-3)c(OC)c1	/	-14%	-10%	?	/	11µM*
CN(c1ccc(OCC(=O)N2CCCCC2)cc1)S(=O)(=O)c1cccs1	?	-12%	2%	-12%	0%	-8%
Cn1c(Cc2ccccc2)nnc1SCC(=O)NC1CCCCC1	-14%	1%	-18%	44%	17%	-10%
Cc1ccc(-n2nnnc2-c2cnc3ccc(Cl)cc3c2-c2ccccc2)cc1	?	10%	18%	-1%	?	10µM*
CCCCC(=O)Nc1cc(C)c(NC(=O)c2cccs2)cn1	2%	-5%	1%	1%	3%	-2%
COc1ccccc1N1CCN(C2CCN(S(=O)(=O)c3ccc4ccccc4c3)CC2)CC1	?	-13%	-30%	?	?	14µM*
O=C(O)c1ccc(N/N=C/c2ccc(C(F)(F)F)cc2)cc1	1.3µM*	35µM*	-3%	?	1.6µM*	31%
CCOC(=O)/C(C#N)=C/C1=C(N2CCOCC2)C(C)(C)OCC1	9%	-14%	28µM*	-6%	9%	1%
C=C[C@@]1(C)CC(=O)[C@@]2(O)[C@@]3(C)[C@H](O)CCC(C)(C)[C@@H]3[C@H](O)[C@H](OC(C)=O)[C@]2(C)O1	/	/	/	/	-29%	/
CCc1ccc(NC(=O)CSc2nc(=O)n(Cc3cccnc3)c3c2CCC3)cc1	-26%[46.1 µM]	/	0%	-11%	/	/
COc1cccc(/C=N/Nc2snc(SC)c2C#N)c1	5.6µM*	-11%	-5%	-10%	?	-31%
C#CCOCCOCCOCCNc1nc(N2CCN(C(=O)CCCCCCCCCCNC(=O)[C@H]([C@@H](C)CC)n3cc(CCCCN=C(N)N)nn3)CC2)nc(N2CCN(C(=O)CCCCCCCCCCNC(=O)[C@H]([C@@H](C)CC)n3cc(CCCCN=C(N)N)nn3)CC2)n1	/	/	40µM*	/	/	?
NC(Cc1ccc(OC(F)F)cc1)C(=O)O (configuration not stated)	/	8%	35µM*	-11%	/	-1%
COc1ccc(C(O)c2nc3ccccc3n2C)cc1OC (configuration not stated)	-20%	-14%	8%	?	?	2.8µM*
CC(C)c1ccc(OCc2cccc(C(=O)N/N=C/c3cccnc3)c2)cc1	?	8%	5%	-20%	1.4µM*	?
COc1ccc(-c2nnc(SCC(=O)Nc3ccc(C)c(C)c3)s2)cc1	-17%[46.1 µM]	/	9%	2%	/	/
CN(C)S(=O)(=O)c1cccc(C(=O)NCC2CCCCC2)c1	-19%	14%	-3%	22%	8%[46.1 µM]	-13%
CN1C2CCC1/C(=C\c1ccccc1)C(=O)/C2=C\c1ccccc1	?	-27%	-7%	?	15µM*	13µM*
COc1cccc(CNc2sc3c(c2C(=O)Nc2ccc(OC)cc2OC)CCC3)c1	-2%[46.1 µM]	/	?	-9%	/	/
Cc1ccc(C)c(OCc2cc(C(=O)NC3CCN(Cc4ccccc4)CC3)no2)c1	/	-8%	5%	?	/	6.3µM*
C[C@H](CO)N1C[C@H](C)[C@H](CN(C)C(=O)c2ccccc2)Oc2cc(Br)ccc2S1(=O)=O	/	5%	/	1%	/	/
Cc1c(CCCN)c2ccccc2n1Cc1ccccc1	/	11%	15%[57.1 µM]	0%	/	11µM*
CN(C(=O)COC(=O)/C=C/c1ccccc1[N+](=O)[O-])c1ccccc1	14%	-8%	46%	53%	16%[46.1 µM]	-4%
O=C(Nc1ccc(N2CCOCC2)cc1)c1cc2c(s1)CCCCC2	-22%[46.1 µM]	5%	3%	-1%	?	11µM*
